# Bioassay records as filed in PubChem.
# Only some compounds are listed: those with a hit (about 4.8% of all), similar ones and a draw of the others.
# DAX1 inh-1 = DAX1 (NR0B1) inhibitors on StAR promoter, primary screen, cell-based, luminescence, SF-1 (NR5A1), full-length DAX-1; HEK293T StAR-luciferase reporter, SF-1/DAX-1 repression relief; inhibition, % at 6.8 µM; 370,000 tested, 1.1% active;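 active = inhibition above the mean over all tested compounds plus 3 SD, cut at about 3.6% in these data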;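 also: 0% = DAX-1 cells with DMSO and 100% = cells lacking DAX-1 with DMSO; higher inhibition means more luminescence from relief of DAX-1 repression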
# DAX1 inh-2 = DAX1 (NR0B1) inhibitors, primary screen, cell-based, HEK293, Gal4-DAX1, luciferase luminescence | 340,000 tested, 0.99% active | inhibition, % at 6.75 µM | HEK293 Gal4-DAX1 luciferase reporter | AID 504766, 2011;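 active = inhibition above the mean over all tested compounds plus 3 SD, cut at about 4.2% in these data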;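 also: 0% = DAX1-transfected cells with DMSO and 100% = empty-vector control cells with DMSO; inhibition shows as a rise in luminescence from relieved DAX1 repression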
# Target sequence (P51843 207-470 limits assumed): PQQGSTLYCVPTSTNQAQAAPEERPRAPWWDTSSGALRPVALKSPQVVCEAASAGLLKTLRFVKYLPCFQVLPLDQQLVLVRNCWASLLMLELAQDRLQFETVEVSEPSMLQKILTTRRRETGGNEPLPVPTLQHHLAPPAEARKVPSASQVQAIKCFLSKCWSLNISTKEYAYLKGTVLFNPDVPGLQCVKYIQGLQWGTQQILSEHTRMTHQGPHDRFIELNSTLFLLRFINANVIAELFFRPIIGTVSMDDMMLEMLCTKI
# hgDAF12 agonist = H. glycines DAF-12 receptor agonists, primary screen, cell-based, luminescence, HEK293, GAL4 fusion, UAS-luciferase; Nuclear hormone receptor DAF-12 (Heterodera glycines), GAL4 fusion; HEK293 GAL4-hgDAF12 UAS-luciferase reporter, agonist luminescence; normalized to butyrate control; activation, % at 6.8 µM; 370,000 tested, 1.8% active; AID 687014, 2013;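 active = activation above a cutoff set at the mean of all screened compounds plus 3 SD, cut at about 10% in these data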;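 also: 0% = DMSO wells and 100% = sodium butyrate wells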
# hcDAF-12 act = H. contortus DAF-12 nuclear receptor activators, primary screen, cell-based, luminescence, HEK293, lit1-tk-luc reporter | 370,000 tested, 1.4% active | activation, % at 6.8 µM | HEK293 hcDAF-12 lit1-tk-luc reporter; 0% DMSO, 100% Δ7-dafachronic acid | AID 652067, 2013;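 active = activation above the mean of all tested compounds plus 3 SD, cut at about 5.5% in these data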;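 also: 100% = response to 3 µM Δ7-dafachronic acid high control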
# SMARCA2 act = SMARCA2 (BRM) function activators, primary screen, cell-based, luminescence, high throughput. activation, % at 9.1 µM. MG213 cells, MMTV-luciferase reporter, dexamethasone, overnight. 370,000 tested, 1% active. AID 652017, 2013; in the data active = activation above about 7.8%;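 also: 0% = vehicle wells and 100% = reference activator wells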
# ssDAF12 agonist = S. stercoralis DAF-12 nuclear receptor activators, primary screen, cell-based, luminescence, HEK293, GRIP1 co-expression, lit1-tk-luc | 370,000 tested, 1% active | activation, % at 6.8 µM | HEK293 ssDAF-12/GRIP1 lit1-tk-luc reporter; % of 3 µM dafachronic acid response;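 active = activation above the mean over all tested compounds plus 3 SD, cut at about 0.9% in these data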;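 also: 0% = DMSO-only wells and 100% = 3 µM delta7-dafachronic acid wells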
# SMARCA2 act conf = SMARCA2 (BRM) function activators, confirmation, cell-based, luminescence, triplicate. 3,500 tested, 30% active. AID 652260, 2013. MG213 cells, MMTV-luciferase with dexamethasone, overnight; MG213 cells expressing E1A, Rb sequestered; DMSO wells 0%, reference activator 100%. shares compounds with SMARCA2 act. activation, % at 9.1 µM;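 active = activation above its plate's cutoff, the mean activation of tested wells plus 3 SD, cut at about 7.9% in these data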
# GAL4-VP16 Luc = GAL4-VP16 luciferase reporter activation, counter-screen for SMARCA2 (BRM) activator project, cell-based, pG5luc, luminescence, high throughput; 3,500 tested, 41% active; HEK293 GAL4-VP16 pG5luc reporter; scaled: DMSO wells 0%, SAHA wells 100%; AID 686939, 2013; shares compounds with SMARCA2 act; activation, % at 9.1 µM;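 active = activation above the solvent-only control well mean plus 3 SD, averaged across control plates, cut at about 5.2% in these data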
# * hit, by the source's call; . = no result given.
SMILES,DAX1 inh-1,DAX1 inh-2,hgDAF12 agonist,hcDAF-12 act,SMARCA2 act,ssDAF12 agonist,SMARCA2 act conf,GAL4-VP16 Luc
O=C(NC(=S)Nc1cccc(O)c1)C1CCCCC1,2,3,9,1,8.2*,0,3,6.2*
O=[N+]([O-])c1cccc(S(=O)(=O)c2ccc(N3CCCCC3)c([N+](=O)[O-])c2)c1,-2,-3,-2,-4,-4,-2,.,.
CSc1ccc(/C=N/NC(=O)c2cc(O)cc(O)c2)cc1,1,1,6,4,9.3*,-1,9.4*,5.4*
Clc1ccc(COn2c(-c3ccc(Cl)cc3)nc3ccccc32)cc1,-1,0,0,-1,3,-2,.,.
Cc1cccc(NC(=O)CCc2ccccc2)c1,0,-1,3,1,9.2*,-1,5,2
Cc1ccc(-c2nc(-c3cccnc3)sc2CC(=O)Nc2ccc3nc(C)sc3c2)cc1,0,-2,3,0,1,-1,.,.
O=C(NCCN1CCOCC1)c1cc(Cl)ccc1[N+](=O)[O-],0,.,-2,1,-2,-2,.,.
CCN1c2ccccc2-c2nc3ccccc3n2C1c1ccco1 (stereo unspecified),-1,-1,-1,-1,-8,-2,.,.
Cc1ccc(-c2nnc(N)o2)cc1,2,0,2,1,0,-1,.,.
CCCN(c1ccc(C(C)C)cc1)S(=O)(=O)c1c(C)noc1C,0,0,-1,-2,-5,0,.,.
COc1ccc(/C=C2\N=C(C)N(c3ccc4ccccc4c3)C2=O)cc1OC,-1,-1,1,-1,-2,1,.,.
Cc1cccc(OCCn2c(=O)sc3ccccc32)c1,1,1,8,1,9.0*,0,11*,10.0*
CN(CC(=O)Nc1ccc(C#N)cc1)Cc1ccc(Cl)cc1Cl,-1,-1,-1,-1,0,-1,.,.
O=c1oc2cc(Cl)ccc2n1CSc1nc2ccccc2s1,3,3,12*,6.5*,8.8*,1,6,11*
Cc1ccc(C(=O)Nc2ccc(NC(=O)c3cccs3)cc2)cc1[N+](=O)[O-],0,0,-2,-1,9.0*,-2,4,1
Cc1ccc(COc2ccccc2C(=S)N2CCCC2)cc1,1,0,8,1,0,-1,.,.
COC(=O)CN(n1cnnc1)S(=O)(=O)c1ccccc1Cl,0,1,-1,-1,5,-1,.,.
O=C(CCCc1ccccc1)Nc1cccc(C(=O)O)c1,4.5*,-2,12*,4,8.2*,0,9.1*,14*
CC(=O)N1CCN(c2ccnc3cc(Cl)ccc23)CC1,0,1,-2,0,11*,-2,-1,-1
CC(Sc1ccc(Cl)cc1)C(=O)NCC1CCCO1 (stereo unspecified),-1,0,0,-1,0,-1,.,.
